Bioassay records (PubChem BioAssay)
HEK cytotox: kills HEK 293 cells; HEK 293 viability, ATP luminescence (CellTiter-Glo), 48-72 h; Potency, µM (series often up to 115 µM), without a hit: at the top dose activity change, negative = cytotoxicity, most hits filed as inhibitors; actives 6.6% (n = 94,000); AID 1345083; note: nearly all actives have a fitted effect of over 60% in size
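HEK 293 cells seeded at 250 cells/well were exposed to compound for 48 or 72 hr at 37 degree Celsius. Viability taken as ATP content by CellTiter-Glo luminescence.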
hNpr1 antagonist: antagonists of human natriuretic peptide receptor Npr1; P16066; HEK293 hNpr1 GloSensor cGMP, ANP-stimulated luminescence; Potency, µM (highest dose often 46.3 µM), for the others: at the highest dose activity change, negative = inhibition, hits mostly inhibitors; actives 1.6% (n = 76,000); calls by dose curve; note: nearly all actives have a fitted effect of over 60% in size
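HEK293 cells stably expressing human Npr1 and cGMP GloSensor pGS-40F, loaded 2 h with 2% GloSensor reagent, given compound 30 min at room temperature. Luminescence read before and 20 min after 0.1 nM hNppA.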
3T3 cytotox: kills NIH 3T3 cells | actives 4.3% (n = 94,000) | Potency, µM (highest dose often 96.7 µM), for the others: top-dose activity change, negative = cytotoxicity, usual class: inhibitors | NIH 3T3 viability, CellTiter-Glo ATP luminescence, 48-72 h; note: nearly all actives have a fitted effect of over 55% in size
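NIH 3T3 cells at 400 cells/well received 23 nL of compound by pintool and were incubated 48 or 72 h at 37 °C. Viability was read as ATP-coupled CellTiter-Glo luminescence.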
FLuc inh: blocks purified firefly luciferase enzyme activity; Potency, µM (top dose mostly 115 µM), actives largely listed as inhibitors; P08659; actives 2.5% (n = 76,000); purified P. pyralis luciferase, luminescence, biochemical; note: nearly all actives have a fitted effect of over 65% in size
Target sequence (P08659 whole entry, looked up): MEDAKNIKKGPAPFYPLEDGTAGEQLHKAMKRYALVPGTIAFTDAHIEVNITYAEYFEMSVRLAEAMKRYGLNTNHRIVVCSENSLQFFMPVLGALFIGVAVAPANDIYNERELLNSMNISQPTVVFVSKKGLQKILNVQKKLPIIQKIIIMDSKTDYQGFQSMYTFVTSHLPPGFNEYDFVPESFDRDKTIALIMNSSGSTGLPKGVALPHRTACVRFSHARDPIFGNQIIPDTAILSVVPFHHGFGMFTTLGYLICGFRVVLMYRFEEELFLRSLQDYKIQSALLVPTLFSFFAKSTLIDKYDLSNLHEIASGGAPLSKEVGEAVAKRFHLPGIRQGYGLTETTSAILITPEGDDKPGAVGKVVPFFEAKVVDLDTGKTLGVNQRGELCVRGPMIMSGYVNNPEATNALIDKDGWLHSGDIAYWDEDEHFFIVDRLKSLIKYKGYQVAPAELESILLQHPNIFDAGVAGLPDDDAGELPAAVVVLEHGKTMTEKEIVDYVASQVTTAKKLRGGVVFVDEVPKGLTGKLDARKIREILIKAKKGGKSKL
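Purified 10nM P. pyralis luciferase with 10uM D-luciferin and 10uM ATP in 50mM Tris acetate pH 7.5, 10mM Mg acetate, 0.01% Tween-20, 0.05% BSA. qHTS titration; luminescence read by CCD imager.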
* marks the source's active call; other numbers are inactive results; ! = a repeat was not active; [ ] = dose if it differs, or a comment. A selection: hits, their analogues and other compounds. The true share with any hit is near 11%. Unless noted, calls come from the whole dose curve; as a rule, active = well fitted curve in the direction sought with a large enough effect; inconclusive = small, poorly fitted or top-dose-only effect, or another doubt; inactive = no such curve, though single readings can be large; an effect the other way counts as inactive or inconclusive. % is set by controls: 0 for no effect and ±100 for the full control effect; potency is the fitted concentration of half-maximal effect.

`COc1cccc(-c2cccc(C(=O)N3CCN(C(=O)c4ccc(F)cc4)CC3)c2)c1` gave HEK cytotox 28µM* and 3T3 cytotox inconclusive.
CCN1c2cc(C(=O)Nc3ccc(Oc4ccccc4)cc3)ccc2C(=O)N2CCCCC21 (centres undefined) was read as HEK cytotox inconclusive, hNpr1 antagonist -9%, 3T3 cytotox 32µM* and FLuc inh inactive.
Screening CCn1ccc(C(=O)N2CCCN(c3cc(-c4ccc(OC)cc4)[nH]n3)CC2)n1 returned HEK cytotox -21%, hNpr1 antagonist -4%, 3T3 cytotox 2% and FLuc inh inconclusive.
For CCNC(=O)N1CCCC(Cc2noc(-c3ccccc3)n2)C1 (centres undefined) the results were HEK cytotox 32µM*, hNpr1 antagonist 2%, 3T3 cytotox -22% and FLuc inh inconclusive.
COCCn1c(C)cnc1C1CCN(S(=O)(=O)c2cccc(F)c2)C1 (centres undefined) was read as HEK cytotox 0% and 3T3 cytotox -14%.
For CCOCCCNC(=O)C1CCCN1Cc1cccc(-c2cccc(OC)c2)c1 (centres undefined) the results were HEK cytotox 25µM* and 3T3 cytotox 32µM*.
COc1cccc(CC(=O)NCc2nnc3c(-c4nc(C(C)C)no4)cccn23)c1 was read as HEK cytotox 0%, hNpr1 antagonist -2%, 3T3 cytotox 0% and FLuc inh inactive.
For CCc1nc2c(c(-c3ccc(O)cc3)n1)CCN(Cc1ccc(C(F)(F)F)cc1)CC2 the results were HEK cytotox 45µM*, hNpr1 antagonist inconclusive, 3T3 cytotox inconclusive and FLuc inh inactive.
COc1cc(NC(=O)Nc2nc3c(s2)C[C@]2(C)CC[C@@H]4[C@H](OC(=O)[C@H]4C)[C@H]2[C@@H]3C)cc(OC)c1 was read as HEK cytotox inconclusive, hNpr1 antagonist 8%, 3T3 cytotox inconclusive and FLuc inh inconclusive.
`O=C(NCc1cccc(C(F)(F)F)c1)C1CCCN(Cc2cccc(-c3cccs3)c2)C1` (centres undefined) gave HEK cytotox inconclusive and 3T3 cytotox 7.9µM*.
O=C1CCN(CC(O)C(F)(F)F)c2cc3c(cc2CN1Cc1ccco1)OCO3 (centres undefined) was read as HEK cytotox -17% and 3T3 cytotox inconclusive.
O=C(NCCc1ccccc1F)c1ccc2nc(-c3cccnc3)oc2c1 was read as HEK cytotox 5% and 3T3 cytotox -13%.
O=C(Nc1nccs1)[C@@H]1C[C@@H](c2ccc(F)cc2)N(Cc2ccccc2)C1 was read as HEK cytotox 40µM*, hNpr1 antagonist inconclusive, 3T3 cytotox inconclusive and FLuc inh inactive.
Cc1noc(C)c1-c1cc2cc(C(C)C)oc2c(N(C)CCN(C)C)n1 was read as HEK cytotox 35µM*, hNpr1 antagonist -2%[70.6 µM], 3T3 cytotox 25µM* and FLuc inh inactive.
For COc1cccc(OCC(=O)c2ccc3c(c2)N(C(C)C(=O)NCCc2ccccc2)C(=O)CO3)c1 (centres undefined) the results were HEK cytotox inconclusive, hNpr1 antagonist -15%, 3T3 cytotox inconclusive and FLuc inh inactive.
`CCOC(=O)C1c2c(OC)ccc3c2C(=CC(C)(C)CO3)CN1Cc1ccccc1` (centres undefined) gave HEK cytotox 45µM* and 3T3 cytotox inconclusive.
`COc1cccc(CN2C[C@@H](CO)[C@H](c3ccncc3)C2)c1OC` gave HEK cytotox 89µM*, hNpr1 antagonist 3%, 3T3 cytotox -19% and FLuc inh inactive.
For COc1cccc(CNC(=O)c2cc(-c3cccc(C(F)(F)F)c3)nc3c2cnn3C)c1 the results were HEK cytotox inactive and 3T3 cytotox -3%.
For Cc1nnnn1CC(=O)Nc1nn(Cc2ccccc2)c2cccc(OC(C)C)c12 the results were HEK cytotox -26%, hNpr1 antagonist 0%, 3T3 cytotox -32% and FLuc inh inactive.
O=c1c2nc(-c3ccccc3)ccc2ncn1-c1ccccc1 was read as HEK cytotox inconclusive, hNpr1 antagonist -2%[70.6 µM], 3T3 cytotox inconclusive and FLuc inh inactive.
For O=C(NCc1ccccc1)N1CCC(N2C(=O)C3(CCCCC3)C2c2ccncc2)CC1 (centres undefined) the results were HEK cytotox inactive, hNpr1 antagonist -1%, 3T3 cytotox -4% and FLuc inh inactive.
For O=C1NCCCCCCN(Cc2ccncc2)[C@@H]2CN(C(=O)C3CCCCC3)CC[C@@H]12 the results were HEK cytotox 45µM*, hNpr1 antagonist 5%, 3T3 cytotox inconclusive and FLuc inh inactive.
`Cc1ccc(-c2c(C(=O)NCCc3ccc(Cl)cc3)nc3sccn23)cc1` gave HEK cytotox 35µM* and 3T3 cytotox inconclusive.
Cc1cccc(OCCc2noc(C3CN(C(=O)c4cnccc4C)C3)n2)c1 was read as HEK cytotox inconclusive, hNpr1 antagonist 3%, 3T3 cytotox -24% and FLuc inh inactive.
`COc1ccc(-c2cc3c(cn2)CN(Cc2ccccc2)CCN3)cc1OC` gave HEK cytotox inconclusive, hNpr1 antagonist -13%[70.6 µM], 3T3 cytotox 45µM* and FLuc inh inconclusive.
O=C(NC1CCCC1)N1CCN(c2nccc(Nc3ccccc3F)n2)CC1 was read as HEK cytotox 45µM* and 3T3 cytotox inconclusive.
Screening Cn1ncc2c(C(=O)NCCc3ccc(Cl)cc3)cc(C(C)(C)C)nc21 returned HEK cytotox 40µM*! and 3T3 cytotox inconclusive.
For O=C(C[C@@H]1CCNC[C@@H]1Cc1cc(-c2ccc(F)cc2)on1)NCc1ccccc1 the results were HEK cytotox 100µM*, hNpr1 antagonist -1%[70.6 µM], 3T3 cytotox 112µM* and FLuc inh inactive.
Screening CC(C)C(=O)N1CCN(c2nc3c(s2)CC(C(=O)NC2CCN(C)CC2)CC3)CC1 (centres undefined) returned HEK cytotox -4%, hNpr1 antagonist -1%, 3T3 cytotox -8% and FLuc inh inactive.
COc1ccc(-c2nnc3ccc(N4CCc5ccccc5C4)nn23)nc1 was read as HEK cytotox 56µM*, hNpr1 antagonist -4%[70.6 µM], 3T3 cytotox inconclusive and FLuc inh inactive.
`CC1CCN(c2ccc(-c3cccc(N)c3)nn2)CC1` gave HEK cytotox 32µM*, hNpr1 antagonist 0.63µM*, 3T3 cytotox 32µM* and FLuc inh 0.1µM*.
CSc1ccc(-c2cccc(C(=O)NCC(=O)NCC(C)C)c2)cc1 was read as HEK cytotox -31% and 3T3 cytotox -24%.
`NC(=O)CNC(=O)c1cc2n(n1)CC(c1ccc(Br)cc1)OC2` (centres undefined) gave HEK cytotox 2%, hNpr1 antagonist 6%, 3T3 cytotox -5% and FLuc inh inactive.
Screening CCc1nc2c(c(-c3ccc(O)cc3)n1)CN(Cc1ccc(OC)cc1)CC2 returned HEK cytotox inconclusive, hNpr1 antagonist 0%, 3T3 cytotox -22% and FLuc inh inactive.
